Data reported in PubChem BioAssay (NCI).
Compounds without any hit were thinned out: in the full panel of roughly 79,000, 15% have a hit. Calls of active or inactive are those of the source. Rule as the data show it: active = growth inhibition above about 70%; inactive = the rest.

What was measured:
[1] = NCI Yeast Anticancer Drug Screen. Data for the mec2-1 strain (AID 157); details: S. cerevisiae mec2-1 strain, hits give high values
How it was run: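 Growth inhibition is read against vehicle-treated controls after compound exposure of the mec2-1 yeast strain, which is defective in DNA damage repair or cell cycle control.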

[2] = NCI Yeast Anticancer Drug Screen. Data for the rad14 strain (AID 159);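 also: 0% = growth of vehicle-treated control cultures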; details: S. cerevisiae rad14 strain growth inhibition, hits give high values
How it was run: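 Screen for anticancer potential: a yeast strain altered in DNA damage repair is grown with compound, and reduced growth is quantified against vehicle controls.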

[3] = NCI Yeast Anticancer Drug Screen. Data for the sgs1 mgt1 strain (AID 161);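 also: 0% = growth of cultures given vehicle only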; details: S. cerevisiae sgs1 mgt1 strain, hits give high values
How it was run: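 Compounds are added to genetically altered yeast, and growth is compared with cultures given vehicle alone to give percent inhibition.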

[4] = NCI Yeast Anticancer Drug Screen. Data for the CLN2oe strain (AID 163);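 also: 0% = growth of vehicle-only control cultures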; details: S. cerevisiae CLN2oe strain, hits give high values
How it was run: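 Compound-treated yeast; growth vs vehicle ctrl = % inhibition. Genetically altered strain (cell-cycle control).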

[5] = NCI Yeast Anticancer Drug Screen. Data for the cln2 rad14 strain (AID 165);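 also: 0% = growth equal to vehicle treated cultures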; details: S. cerevisiae cln2 rad14 strain, hits give high values
How it was run: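 Growth inhibition, relative to vehicle-treated controls, is the read-out. The test organism is a yeast strain with defined genetic alterations, cln2 rad14.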

[6] = NCI Yeast Anticancer Drug Screen. Data for the bub3 strain (AID 167); details: S. cerevisiae bub3 mutant strain, hits give high values
How it was run: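 Screening used yeast with an engineered genetic alteration affecting cell cycle control. Compound-exposed cultures were compared with vehicle cultures, and reduced growth was taken as inhibition.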

[7] = NCI Yeast Anticancer Drug Screen. Data for the wt2 strain (AID 169);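 also: 0% = growth of vehicle-treated yeast cultures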; details: S. cerevisiae wt2 strain growth inhibition, hits give high values
How it was run: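 Compound exposure of yeast; growth compared with vehicle controls; inhibition reported.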

[8] = NCI Yeast Anticancer Drug Screen. Data for the mlh1 strain (AID 171);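 also: 0% = growth of vehicle-treated control cultures of the same strain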; details: S. cerevisiae mlh1 strain growth inhibition, hits give high values
How it was run: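 Compounds are applied to a genetically altered yeast strain, and its growth is compared with that of vehicle-treated cultures to give percent inhibition.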

[9] = NCI Yeast Anticancer Drug Screen. Data for the sgs1 strain (AID 173);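 also: 0% = growth of vehicle-only control cultures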; details: S. cerevisiae sgs1 mutant, hits give high values
How it was run: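 Compounds applied to genetically altered yeast; growth compared with vehicle-treated cultures to give % inhibition.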

[10] = NCI Yeast Anticancer Drug Screen. Data for the mlh1 rad18 strain (AID 175); details: S. cerevisiae mlh1 rad18 strain growth inhibition, hits give high values
How it was run: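 Cells of a genetically altered yeast strain, deficient in DNA damage repair, were treated with compound. Their growth was then compared with that of vehicle-treated cultures to give inhibition.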

[11] = NCI Yeast Anticancer Drug Screen. Data for the rad52 strain (AID 147);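 also: 0% = growth of vehicle-treated control cultures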; details: S. cerevisiae rad52 mutant growth inhibition, hits give high values
How it was run: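 DNA repair-defective yeast; compound exposure; growth scored against vehicle controls.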

[12] = NCI Yeast Anticancer Drug Screen. Data for the wt1 strain (AID 149);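 also: 0% = growth of vehicle-treated wt1 cultures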; details: S. cerevisiae wt1 strain (SPY 50644) growth inhibition, hits give high values
How it was run: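 Using yeast strain wt1, compound-induced growth inhibition was determined against vehicle-treated cultures.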

[13] = NCI Yeast Anticancer Drug Screen. Data for the rad50EPP+ strain (AID 151);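 also: 0% = growth of vehicle-treated control cultures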; details: S. cerevisiae rad50 mutant strain, hits give high values
How it was run: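 rad50EPP+ yeast treated with test compounds. Readout: growth vs vehicle control.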

[14] = NCI Yeast Anticancer Drug Screen. Data for the mgt1 strain (AID 153); details: S. cerevisiae mgt1 mutant growth inhibition, hits give high values
How it was run: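 Growth inhibition relative to vehicle controls was scored for the mgt1 yeast strain after compound exposure.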

[15] = NCI Yeast Anticancer Drug Screen. Data for the rad50 strain (AID 155);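 also: 0% = growth of vehicle-only cultures of the same strain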; details: S. cerevisiae rad50 strain growth inhibition, hits give high values
How it was run: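 Relative growth inhibition (compound vs vehicle) was measured in yeast with a defined repair-gene alteration.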

[16] = NCI Yeast Anticancer Drug Screen. Data for the rad18 strain (AID 177); details: S. cerevisiae rad18 mutant growth inhibition, hits give high values
How it was run: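 Compounds are applied to a repair-deficient yeast strain, and growth is compared with that of vehicle-treated cultures to give percent inhibition.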

[17] = at 5.0 µM (retest, dose inferred, filed as 0.5)
[18] = at 50.0 µM (retest, dose inferred, filed as 5.0)

Measured: growth inhibition

c1c(N2CCOCC2)ssc1=[N+]1CCOCC1
inactive: [1]; [17] 0% | [1]; at 11.0 µM -1% | [1]; at 33.0 µM -1% | [1]; [18] 3% | [1]; at 50.0 µM 51.1% | [1]; at 100.0 µM 1% | [2]; at 1.2 µM -1% | [2]; at 3.7 µM 0% | [2]; at 11.0 µM 3% | [2]; at 33.0 µM 1% | [2]; at 100.0 µM -2% | [3]; [17] 4% | [3]; [18] 2% | [3]; at 50.0 µM 69.1% | [4]; at 1.2 µM 0% | [4]; at 3.7 µM 4% | [4]; at 11.0 µM 3% | [4]; at 33.0 µM 2% | [4]; at 100.0 µM 0% | [5]; [17] -1% | [5]; [18] 7% | [5]; at 50.0 µM 20.7% | [6]; at 1.2 µM 0% | [6]; at 3.7 µM 0% | [6]; [17] -1% | [6]; at 11.0 µM 1% | [6]; at 33.0 µM -2% | [6]; [18] 6% | [6]; at 50.0 µM 51.5% | [6]; at 100.0 µM -2% | [7]; at 1.2 µM 0% | [7]; at 3.7 µM -1% | [7]; at 11.0 µM 0% | [7]; at 33.0 µM 0% | [7]; at 100.0 µM 1% | [8]; at 1.2 µM -1% | [8]; at 3.7 µM 0% | [8]; at 11.0 µM 0% | [8]; at 33.0 µM 0% | [8]; at 100.0 µM -5% | [9]; at 1.2 µM 0% | [9]; at 3.7 µM 1% | [9]; at 11.0 µM 3% | [9]; at 33.0 µM 2% | [9]; at 100.0 µM -3% | [10]; [17] 2% | [10]; [18] 9%
active: [10]; at 50.0 µM 82.7%

COC(=O)c1c(C)ccc2c(O)c3c(cc12)C(=O)c1c2c(cc(O)c1C3=O)C1(C)OC(C)(O2)C(O)C(N(C)C)C1O (stereo unspecified)
active: [11]; at 33.0 µM 94% | [11]; at 100.0 µM 91% | [12]; at 33.0 µM 79% | [12]; at 100.0 µM 94% | [13]; at 33.0 µM 74% | [14]; at 33.0 µM 95% | [14]; at 100.0 µM 94% | [15]; at 11.0 µM 90% | [15]; at 33.0 µM 92% | [15]; [18] 98% | [15]; at 50.0 µM 97% | [15]; at 100.0 µM 84% | [1]; at 11.0 µM 70% | [1]; at 33.0 µM 97% | [1]; [18] 98% | [1]; at 50.0 µM 95.5% | [1]; at 100.0 µM 88% | [2]; at 11.0 µM 98% | [2]; at 33.0 µM 95% | [2]; at 100.0 µM 89% | [3]; [18] 95% | [3]; at 50.0 µM 97.8% | [4]; at 33.0 µM 94% | [4]; at 100.0 µM 92% | [5]; [18] 97% | [5]; at 50.0 µM 92.9% | [6]; at 33.0 µM 96% | [6]; [18] 98% | [6]; at 50.0 µM 95.7% | [6]; at 100.0 µM 89% | [7]; at 33.0 µM 97% | [7]; at 100.0 µM 94% | [8]; at 33.0 µM 97% | [8]; at 100.0 µM 95% | [9]; at 33.0 µM 96% | [9]; at 100.0 µM 91% | [10]; [18] 98% | [10]; at 50.0 µM 96.5% | [16]; at 11.0 µM 80% | [16]; at 33.0 µM 95% | [16]; at 100.0 µM 88%
inactive: [11]; at 1.2 µM 2% | [11]; at 3.7 µM 17% | [11]; at 11.0 µM 68% | [12]; at 1.2 µM 5% | [12]; at 3.7 µM 1% | [12]; at 11.0 µM 22% | [13]; at 1.2 µM -2% | [13]; at 3.7 µM 17% | [13]; at 11.0 µM 51% | [13]; at 100.0 µM 67% | [14]; at 1.2 µM 0% | [14]; at 3.7 µM 10% | [14]; at 11.0 µM 23% | [15]; at 1.2 µM 4% | [15]; at 3.7 µM 35% | [15]; [17] 10% | [1]; at 1.2 µM -3% | [1]; at 3.7 µM 3% | [1]; [17] 6% | [2]; at 1.2 µM 0% | [2]; at 3.7 µM 18% | [3]; [17] -11% | [4]; at 1.2 µM -7% | [4]; at 3.7 µM 0% | [4]; at 11.0 µM 39% | [5]; [17] 39% | [6]; at 1.2 µM -4% | [6]; at 3.7 µM -2% | [6]; [17] -19% | [6]; at 11.0 µM 64% | [7]; at 1.2 µM -1% | [7]; at 3.7 µM 4% | [7]; at 11.0 µM 39% | [8]; at 1.2 µM 2% | [8]; at 3.7 µM 19% | [8]; at 11.0 µM 68% | [9]; at 1.2 µM 0% | [9]; at 3.7 µM 7% | [9]; at 11.0 µM 44% | [10]; [17] 1% | [16]; at 1.2 µM 1% | [16]; at 3.7 µM 25%
